Pf growth 96h: inhibits malaria parasite growth, 96 h | P. falciparum luciferase reporter growth, 96 h | hit rate 6.9% among 320,000 | Potency, µM (highest dose often 28.7 µM), inactives show top-dose activity change, negative = inhibition, actives largely listed as inhibitors; note: % is set by controls: 0 for no effect and ±100 for the full control effect
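Luminescence readout: decreased luciferase signal marks inhibited growth of reporter-expressing P. falciparum in infected red cells (2% hematocrit, 0.05% parasitemia final), exposed to compound two generations (96 h, 37 C, 5% CO2).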
SARS PLP yeast: blocks SARS-CoV papain-like protease in a yeast assay; S. cerevisiae expressing SARS-CoV PLpro, growth rescue; Potency, µM (series often up to 32.9 µM), without a hit: at the highest dose activity, positive = growth rescue, most hits filed as activators; hit rate 0.19% among 330,000; calls by dose curve; note: 0% is about no effect; nearly all actives have a fitted effect of over 55% in size
Sm TGR block: inhibitors of Schistosoma mansoni thioredoxin glutathione reductase. Potency, µM (highest dose often 114 µM), for the others: top-dose activity change, negative = inhibition, most hits filed as inhibitors. purified TGR, DTNB reduction, TNB absorbance 405 nm. Q962Y6. hit rate 3% among 360,000; note: % is set by controls: 0 for no effect and ±100 for the full control effect; nearly all actives have a fitted effect of over 60% in size
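First, TGR (20 nM dispensed) and NADPH were mixed with compound. Second, a 15 min room-temperature incubation followed. Third, further NADPH and then DTNB were added to start the reaction. Finally, TNB absorbance was monitored kinetically.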
Pf growth 48h: P. falciparum growth inhibition at 48 hours (one generation); AID 504832; P. falciparum luciferase growth in erythrocytes, 48 h; hit rate 5.9% among 310,000; Potency, µM (top dose mostly 28.7 µM), for inactives: top-dose activity change, negative = inhibition, most hits filed as inhibitors; note: % is set by controls: 0 for no effect and ±100 for the full control effect
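A one-generation exposure of luciferase-tagged malaria parasites in RPMI 1640/Albumax erythrocyte culture, 37 C and 5% CO2. Inhibition is inferred from decreased luminescence after adding detection reagent.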
* marks the source's active call; other numbers are inactive results; u = inconclusive; x = no result given; [ ] = another dose, or the depositor's remark. Compounds with a hit are over-represented: about 12% of the library has one in this group of screens. Unless noted, calls come from the whole dose curve; as a rule, active = well fitted curve in the direction sought with a large enough effect; inconclusive = small, poorly fitted or top-dose-only effect, or another doubt; inactive = no such curve, though single readings can be large; an effect the other way counts as inactive or inconclusive. Potency is the fitted concentration of half-maximal effect.

SMILES	Pf growth 96h	SARS PLP yeast	Sm TGR block	Pf growth 48h
O=C(CSc1ncccn1)N/N=C/c1cccc(OC2CSC2)c1	12µM*	2%	59%	5%
CCCCCn1c(CCC(=O)Oc2ccccc2OC)nc2c1c(=O)[nH]c(=O)n2CCCC	13µM*	11%	10%	x
CCOC(CCn1c(SCc2cccc([N+](=O)[O-])c2)nc2ccccc2c1=O)OCC	-2%	-11%	-18%	u
CC1CN(C(=O)COC(=O)CSc2ccc([N+](=O)[O-])cc2)CC(C)O1 (stereo not drawn)	10%	-3%	0%	4%
O=C1NC(Cc2c[nH]c3ccccc23)C(=O)N1c1ccc(F)cc1 (stereo not drawn)	22%	4%	-20%	x
COCCNC(=S)N(CCc1c(C)[nH]c2ccc(C)cc12)Cc1ccco1	u	-1%	9%	u
O=C(NCc1ccco1)/C(=C\c1ccco1)NC(=O)c1ccco1	48%	0%	8.9µM*	3%
O=C1CCCC(O)=C1C(C#Cc1ccccc1)C1=C(O)CCCC1=O	39%	2%	3.2µM*	4%
COC(=O)c1cc(O)cc(OC)c1Oc1cc(C)cc(O)c1C(=O)O	-4%	-7%	7.1µM*	2.6µM*
COc1ccc(NCc2ccccc2[N+](=O)[O-])cc1OC	u	-12%	-24%	u
CC(=O)[C@H]1CC[C@H]2[C@@H]3CCC4=CC(=O)CC[C@]4(C)[C@H]3[C@H](O)C[C@]12C	-23%	2%	-8%	8%
COc1ccc(-n2c(Cc3ccccc3)nnc2SCC(=O)N2CCCc3ccccc32)cc1	u	0%	-3%	12µM*
O=C(NC(Cc1ccccc1)c1nc2ccccc2[nH]1)C1CC(=O)N(c2ccc3c(c2)OCCO3)C1 (stereo not drawn)	2.9µM*	-4%	3%	0%
O=C(CSc1nc2c(oc3ccccc32)c(=O)n1Cc1ccco1)Nc1ccccc1Cl	x	x	0%	x
CCC(=O)c1cn(CC(=O)Nc2ccc(C)cc2)c2ccccc12	0%	1%	100µM*	0%
COc1ccc2cc(S(=O)(=O)c3ccccc3F)c(=O)oc2c1	x	x	1%	x
CCn1c(C)nc2cc(C(=O)n3cc(C(=O)c4cc(F)ccc4O)cn3)ccc21	0.83µM*	0%	55%	28%
CCCNC(=O)C1CCN(S(=O)(=O)c2c(C)noc2/C=C\c2ccc(OC)cc2)CC1	u	4%	-27%	x
O=C(COCc1cc(-c2cccs2)on1)N1CCN(c2ccc(F)cc2)CC1	x	x	2%	x
COc1ccc(-c2nc(CS(=O)CC(=O)NCc3ccc(Cl)cc3)c(C)o2)cc1 (stereo not drawn)	u	6%	u	x
CC1(C)CC(N2CCOCC2)=CC(=[N+]2CCOCC2)C1	8.3µM*	-1%	45µM*	13µM*
CNC(=O)C1CCC(Cn2c(=O)c3sccc3n(CC(=O)NCc3ccc(F)cc3)c2=O)CC1 (stereo not drawn)	x	x	2%	x
CC(=O)N1c2ccc(S(=O)(=O)N3CCCC(C(=O)NCc4ccccc4)C3)cc2CC1C (stereo not drawn)	u	-1%	5%	u
Cc1ccccc1Nc1nc(N)nc(CSc2nc3ccccc3c(=O)n2CCCO)n1	x	2%	3%	7.4µM*
CC(=O)/C(=N\Nc1ccccc1)Sc1nnc(-c2ccccc2)n1-c1ccccc1	u	5%	-6%	-27%
SMILES	Pf growth 96h	SARS PLP yeast	Sm TGR block	Pf growth 48h
O=C(Nc1ccccc1)Nc1ccc(Cl)c(S(=O)(=O)N2CCOCC2)c1	u	-1%	-7%	9.3µM*
O=C(OCC(=O)N1CCc2ccccc2C1)c1ccc(F)cc1Cl	x	-3%	x	x
NC(=S)NNc1c(F)c(F)c(F)c(F)c1F	15%	-5%	40µM*	u
O=C(NNC(=S)NC(=O)c1ccc(Br)cc1)c1ccc([N+](=O)[O-])cc1	87%	-5%	100µM*	20%
CN1/C(=C\C=Nc2cc(S(=O)(=O)N3CCOCC3)ccc2N2CCOCC2)C(C)(C)c2ccccc21	8.3µM*	-6%	3%	-25%
CC1(C)CC(=O)C(N=Nc2ccc(-c3ccccc3)cc2)=C(O)C1	-3%	0%	1%	-16%
Cc1ccc2nc(/C(C#N)=C\c3ccc(N4CCOCC4)o3)[nH]c2c1	u	3%	u	32%
C=Cc1ccc(Cn2nc(-c3ccccc3)ccc2=O)cc1	24%	1%	-22%	-7%
NC(N)=N/N=C/c1ccc(OCc2ccccc2)c(OCc2ccccc2)c1	u	-1%	11%	0.52µM*
O=C(NCC1CCN(C(=O)c2ccc([N+](=O)[O-])cc2)CC1)C(=O)Nc1ccccc1	15µM*	2%	-1%	3%
CCc1ccc(NC(=O)CN2C(=O)CSc3ccc(S(=O)(=O)N(C)C)cc32)cc1	x	x	11%	x
COC(=O)CSc1nc2cc(OC)ccc2cc1C#N	x	-1%	14%	200%
O=C(CCNS(=O)(=O)c1ccc(Cl)cc1)N1CCCCCC1	12µM*	-4%	-21%	8%
Cc1ccc(CNC(=O)C2CCCN(S(=O)(=O)c3ccc(-n4cnnn4)cc3)C2)cc1 (stereo not drawn)	3%	0%	9%	13%
COC(=O)CN(c1ccccn1)S(=O)(=O)c1ccccc1	2.3µM*	2%	2%	23%
COCCn1c(-c2cccc(Br)c2)nc2c(c(=O)c3ccccc3n2C)c1=O	u	0%	-15%	u
COc1ccc(-c2csc(NC(=O)c3ccccc3NS(=O)(=O)c3ccc(F)c(F)c3)n2)cc1	u	-4%	5%	1.9µM*
O=C(NC(=S)Nc1cccc(NC(=O)c2ccccc2)c1)c1cccc([N+](=O)[O-])c1	u	-22%	-7%	13%
COc1ccc(CCN2C(=O)CC(Sc3ncccc3C(=O)O)C2=O)cc1OC (stereo not drawn)	49%	-5%	11µM*	1%
Cc1ccc(C(=O)NC(=S)NCc2cccnc2)c(C)c1	4%	0%	45µM*	u
Cc1cc(=O)oc2cc(OCC(=O)Nc3ccccc3C(N)=O)c(Cl)cc12	8%	1%	5%	30%
CNC1CCCN(c2c(F)cc3c(=O)c(C(=O)O)cn(C4CC4)c3c2OC)C1 (stereo not drawn)	4.3µM*	x	x	4.8µM*
COc1nc(C)c2cc(C)oc2n1	-15%	-5%	-9%	3%
CCN(CC)S(=O)(=O)c1ccc(N2CCOCC2)c(NC(=O)COc2ccccc2)c1	u	3%	4%	9.3µM*
Cc1ccc(NCc2ccc(O)c3ncccc23)cc1C	u	-3%	-2%	84%
SMILES	Pf growth 96h	SARS PLP yeast	Sm TGR block	Pf growth 48h
COc1ccc(OC)c(NC(=O)CSc2nnc(CNC(=O)c3ccco3)o2)c1	2.6µM*	-2%	-17%	x
Cc1cccc(N2CCC(N3CCN(C4CCCCC4)C(CCO)C3)CC2)c1C (stereo not drawn)	3%	-2%	5µM*	-4%
O=[N+]([O-])/C(C(Cl)=C(Cl)Cl)=C(\Sc1ccccc1)N1CCCCC1	0%	-1%	13µM*	-29%
CCc1cccc(N2C(=O)CS(=O)(=O)C23C(=O)N(Cc2ccccc2)c2ccc(C)cc23)c1 (stereo not drawn)	x	x	-3%	x
COc1cccc(C(=O)c2cn(CC(=O)NCc3ccccc3Cl)c3nc(C)ccc3c2=O)c1	x	x	-14%	x
CC1Sc2ccc(S(=O)(=O)CCC(=O)Nc3ccccn3)cc2NC1=O (stereo not drawn)	9.3µM*	5%	u	14%
CCOC(=O)CC(=O)CSc1nc2sc(C)cc2c(=O)n1Cc1ccco1	x	4%	-10%	4.7µM*

High-throughput results as filed in PubChem.
